# Source: PMC7819943, “Rice protein-binding microarrays: a tool to detect cis-acting elements near promoter regions in rice”
# Whole data set: some 39,000 sequences, median “fluorescence intensity (a.u.)” near 4,300, cut for the highest 2% near 39,000. This excerpt belongs to a sample that is enriched for the highest values.
# Molecular target: T1, OsSMF1 (Oryza sativa, UniProt Q6ZLB0 1-436)
# T1 sequence: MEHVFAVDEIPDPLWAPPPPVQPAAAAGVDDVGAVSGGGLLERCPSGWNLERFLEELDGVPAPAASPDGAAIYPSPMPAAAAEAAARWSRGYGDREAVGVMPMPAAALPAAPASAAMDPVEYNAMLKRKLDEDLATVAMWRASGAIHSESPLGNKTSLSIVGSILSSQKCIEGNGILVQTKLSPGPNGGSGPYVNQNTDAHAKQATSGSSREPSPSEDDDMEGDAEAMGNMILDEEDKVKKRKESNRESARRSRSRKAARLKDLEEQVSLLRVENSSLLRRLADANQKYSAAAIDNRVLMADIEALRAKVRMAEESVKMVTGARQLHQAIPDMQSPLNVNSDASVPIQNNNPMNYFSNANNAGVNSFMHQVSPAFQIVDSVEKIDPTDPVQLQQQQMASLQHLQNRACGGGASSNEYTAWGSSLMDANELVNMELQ
# Experiment: protein-binding microarray (RPBM); PBS, 2% BSA, 51.3 ng/ul salmon testes DNA, 50 uM zinc acetate, 200 nM TF, 25 C, 1 h; high values mean tight binding
# Settings: protein: recombinant; tags: N-terminal polyhistidine and DsRed monomer fusion (pET32a); chain copies: 2; label: CyDye5-dUTP incorporated in the synthesized complementary strand; 3' TTTTT single-stranded linker to array surface; dsDNA, one strand shown
# Summary of the method: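 Using Ni–NTA, transcription factors fused N-terminally to polyhistidine and DsRed were purified after expression in E. coli BL21-CodonPlus. These were incubated at 200 nM with a blocked, double-stranded custom Agilent array for 1 h at 25 °C in a buffer containing 50 µM zinc acetate, and the array was washed. The binding signal is per-feature fluorescence intensity (arbitrary units) on an Axon 4000B scanner.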
row,Sequence,binding signal
1,CACTTTTATGACATTTTCAACCATACTATTTTCCTTAAAGCGGAGTCACCTAGTGCAG,39800 fluorescence intensity (a.u.)
2,AAGCACTCCAAACTGCAACGATTATATCAATAAAATAAAACGGAGTCACCTAGTGCAG,39000 fluorescence intensity (a.u.)
3,TCCCGCCAAATCACCGATCCGCGCCTCACGCCACGTCAACCGGAGTCACCTAGTGCAG,16000 fluorescence intensity (a.u.)
4,TAGAGAGCGGTTTTGCTGACGTGGCGTATACGTGACGGTACGGAGTCACCTAGTGCAG,33100 fluorescence intensity (a.u.)
5,GAGTCCGGCGTGATGCCGTGATGACGCCGCAACGCGGCATCGGAGTCACCTAGTGCAG,9060 fluorescence intensity (a.u.)
6,GCCTCGAACGACGTGTGGACGCGATGGAAGATGCGTTCTGCGGAGTCACCTAGTGCAG,3210 fluorescence intensity (a.u.)
7,TTTGAATCAAAGGAATGGATCTTATGGAATCCTATAAAATCGGAGTCACCTAGTGCAG,40400 fluorescence intensity (a.u.)
8,ACACGGCCTATAAATATCTAACCATCCTTTGCCTGTCGAGCGGAGTCACCTAGTGCAG,4970 fluorescence intensity (a.u.)
9,GGAAGGAGACTGCTTGGTCACTAATTTAATCTGCTACTACCGGAGTCACCTAGTGCAG,3140 fluorescence intensity (a.u.)
10,GGGGTTAGTCGCCGGAGGTGTGGCGTGTCGACACGTACGCCGGAGTCACCTAGTGCAG,8720 fluorescence intensity (a.u.)
11,GAGAGAGAGAGGGGACCAACTGAAAAGAGAGAGAAGCTAGCGGAGTCACCTAGTGCAG,31200 fluorescence intensity (a.u.)
12,CTCCAGGAGGGGTGGAGTTGGAGCTGGAGCTGTGACAAACCGGAGTCACCTAGTGCAG,12800 fluorescence intensity (a.u.)
13,TTCTTTCGTTAGTTCACCAAAGATGGGCATTTTACTAAGACGGAGTCACCTAGTGCAG,65000 fluorescence intensity (a.u.)
14,TCAGAGAGCTGACAGCGTGTTCAGGCCGTTCGATTTTGGTCGGAGTCACCTAGTGCAG,5030 fluorescence intensity (a.u.)
15,ATCGAATGATCTAACGGCTCACACACTCCCACGCACTTTGCGGAGTCACCTAGTGCAG,3290 fluorescence intensity (a.u.)
16,AGCAGTAACCACGAAAGCGCTCGGCTCCACACGCCACGCACGGAGTCACCTAGTGCAG,3280 fluorescence intensity (a.u.)
17,TATGCGTGGGTCACTGGGCCCACACGTCATCCTCACGTGGCGGAGTCACCTAGTGCAG,49000 fluorescence intensity (a.u.)
18,AACATCATATATTGATGATTATTTGCTGCATAAGGAGATGCGGAGTCACCTAGTGCAG,4070 fluorescence intensity (a.u.)
19,GAGGACATGCATGTGCAAGGGGAGCAGGTGGGGTAAAATGCGGAGTCACCTAGTGCAG,45500 fluorescence intensity (a.u.)
20,ATGGGCCATGGCCCATCCGTGCCACGTGTCGCATGCTCCTCGGAGTCACCTAGTGCAG,27900 fluorescence intensity (a.u.)

row,Sequence,binding signal
1,TGACCTAGCTAGCTACCTTTTCCCTCTTCCATCACATATACGGAGTCACCTAGTGCAG,3800 fluorescence intensity (a.u.)
2,CGGCACCACCAGTTGTCCGGCATGCGATGTGGTACCGAGACGGAGTCACCTAGTGCAG,49300 fluorescence intensity (a.u.)
3,GGATGCATGCATGCTGATGATGTCAGGCTGATACGTGCGTCGGAGTCACCTAGTGCAG,7340 fluorescence intensity (a.u.)
4,CCCACGTGAGTAAGCTCCTCCCTGCTGGTTTGATTCCCTTCGGAGTCACCTAGTGCAG,4650 fluorescence intensity (a.u.)
5,TCTAGACAATCAAGCCGCTAGAAGTTTCATAGAGTGGTAGCGGAGTCACCTAGTGCAG,7160 fluorescence intensity (a.u.)
6,GCTGCACGGCCGCGGCGTGGCGCTGACGGCGACGGTGAGGCGGAGTCACCTAGTGCAG,5740 fluorescence intensity (a.u.)
7,CCGCCACCCGCTGCCCGGGGAGCTCCGCCTTCACCTCCGCCGGAGTCACCTAGTGCAG,7820 fluorescence intensity (a.u.)
8,AGTAAATCCACATCAACAGCATTCTGTTGTTAACTCTGCCCGGAGTCACCTAGTGCAG,6820 fluorescence intensity (a.u.)
9,CAATGCTAGCCGCGCAATCTGCGCGGGCCACCATGCTATTCGGAGTCACCTAGTGCAG,3430 fluorescence intensity (a.u.)
10,TCACGCTCTCAACGCTGCTGTGTCACGTCACGTCACGCGCCGGAGTCACCTAGTGCAG,16400 fluorescence intensity (a.u.)
11,TTCGGCGCAAATTTCTAATCATGATGTAATATAATTAGCTCGGAGTCACCTAGTGCAG,3270 fluorescence intensity (a.u.)
12,GGCGGTGCTGGTGGAGGCGGTGGTCTCGGAGGTGGAGCAGCGGAGTCACCTAGTGCAG,46000 fluorescence intensity (a.u.)
13,CTCTCCCGCCTCGCCCGTCGACGCCCGCGCCACGTGCAGCCGGAGTCACCTAGTGCAG,6190 fluorescence intensity (a.u.)
14,CACATCGTTGCCAATGTTGCCACGTACCAAGGTCATATGGCGGAGTCACCTAGTGCAG,9400 fluorescence intensity (a.u.)
15,TGCTTTCCTCCCTTTATTACTACATCATGCGCCTTCGTGACGGAGTCACCTAGTGCAG,3370 fluorescence intensity (a.u.)
16,AGTAGTGAGGTTGAGGCATAAGTACATTGAATTGAATTGACGGAGTCACCTAGTGCAG,44100 fluorescence intensity (a.u.)
17,GCTACACTTAACGCTGTCCACAACTCCACATACGCGTTACCGGAGTCACCTAGTGCAG,3330 fluorescence intensity (a.u.)
18,ACACTATGATTATAATATATTTACATGTGTGAATTGTTTACGGAGTCACCTAGTGCAG,3640 fluorescence intensity (a.u.)
19,ATAACCTAATATAAAGTTCGCTCATATGAAAATTTAAACTCGGAGTCACCTAGTGCAG,51600 fluorescence intensity (a.u.)
20,CTTTCTTTCTTTCTTTGTGCCCAACTCTGACACGACTCACCGGAGTCACCTAGTGCAG,5180 fluorescence intensity (a.u.)

row,Sequence,binding signal
1,ACCGAGTCCACGGAGCAGTGAGAGAGCCAGGCAGCCAGTGCGGAGTCACCTAGTGCAG,3960 fluorescence intensity (a.u.)
2,TACACACCATAATTGAAGTATTGAGTCACACATAATTGAACGGAGTCACCTAGTGCAG,3220 fluorescence intensity (a.u.)
3,TTGCAGTGCCACCTCACCGCCACGTAGGATGATGACTAAGCGGAGTCACCTAGTGCAG,25800 fluorescence intensity (a.u.)
4,CTCTAAATTTGTGCAGATGTGTCACCTAGATCCCTGAACTCGGAGTCACCTAGTGCAG,4340 fluorescence intensity (a.u.)
5,TTTGGTGCGAGCGAAATACCAGGATCTTTATACACATAGCCGGAGTCACCTAGTGCAG,58000 fluorescence intensity (a.u.)
6,AATGTTTGTAGCACGGGAGGCATACCACATACATACATTGCGGAGTCACCTAGTGCAG,3640 fluorescence intensity (a.u.)
7,GCTACATTTTCGTCGACGTACGTCAGTGACACATGAACTACGGAGTCACCTAGTGCAG,4800 fluorescence intensity (a.u.)
8,GGAACATGTATGCACCGAACCTGGTGCATGTCCACGTTCACGGAGTCACCTAGTGCAG,3740 fluorescence intensity (a.u.)
9,TGTCAATAATGCATCCTGCAGCTAACATCAAATGACATGGCGGAGTCACCTAGTGCAG,3150 fluorescence intensity (a.u.)
10,ATTTTATTATTCTTGCAGATCAAATTGCCACGTAAGCGTCCGGAGTCACCTAGTGCAG,47800 fluorescence intensity (a.u.)
11,TGGCGCCTCTCACCGCCACGTCGCCGCCGGCGAGGTGAAACGGAGTCACCTAGTGCAG,20800 fluorescence intensity (a.u.)
12,TAATTCCAAGCTTGTTTCACCGACCTGCCAAACTCGATTGCGGAGTCACCTAGTGCAG,3270 fluorescence intensity (a.u.)
13,CCATCGCCGCCGCCCTCTTCTTCTTCTTCTTGCGAAGCAACGGAGTCACCTAGTGCAG,19100 fluorescence intensity (a.u.)
14,GCTTTCAAAGCACTCAATTTTCCAGGTCATAACTGTTTTCCGGAGTCACCTAGTGCAG,5050 fluorescence intensity (a.u.)
15,GAGATGTCTGAACAAACAGATGGACGTGTAATGTTGTGGACGGAGTCACCTAGTGCAG,3400 fluorescence intensity (a.u.)
16,CTCTTGACCAGCCGAGCGCACCGTCATCAGGCTACATCTCCGGAGTCACCTAGTGCAG,5290 fluorescence intensity (a.u.)
17,CGTGTGTAACTTTGGAACCTGCCACGGGAGAGCGAATTCCCGGAGTCACCTAGTGCAG,25500 fluorescence intensity (a.u.)
18,TTGTTTCACCGCTTACGCCACGTGCGCCGCTCAGCTGTATCGGAGTCACCTAGTGCAG,9840 fluorescence intensity (a.u.)
